# Source: the supplement of paper PMC13380429
# System: Vero E6 infected with SARS-CoV-2
# Assay: inhibition of SARS-CoV-2 cytopathic effect; higher = more antiviral protection, active = above 15
# Details: 48 h
SMILES,inhibition of SARS-CoV-2 cytopathic effect (1 nM),inhibition of SARS-CoV-2 cytopathic effect (8.33 nM),inhibition of SARS-CoV-2 cytopathic effect (100 nM),inhibition of SARS-CoV-2 cytopathic effect (833.33 nM),inhibition of SARS-CoV-2 cytopathic effect (10000 nM)
CC(C)CN(C[C@@H](O)[C@H](Cc1ccccc1)NC(=O)O[C@H]1CCOC1)S(=O)(=O)c1ccc(N)cc1 [amprenavir],-0.22% (inactive),1.43% (inactive),-0.29% (inactive),-1.76% (inactive),-0.72% (inactive)
O=c1sn(-c2cccc3ccccc23)c(=O)n1Cc1ccccc1 [tideglusib],-1.59% (inactive),-1.6% (inactive),-1.32% (inactive),0.87% (inactive),-0.03% (inactive)
O=C(O)CCCNC(=O)c1cccnc1 [pikamilone],0.18% (inactive),-2.74% (inactive),-0.01% (inactive),0.63% (inactive),-1.86% (inactive)
COc1cc2c(cc1F)C(c1ccccc1Cl)=Nc1c(n[nH]c1C)N2,1.86% (inactive),1.62% (inactive),-1.34% (inactive),2.98% (inactive),2.4% (inactive)
O=C1NC(=O)/C(=C/c2ccc3nccc(-c4ccncc4)c3c2)S1,-0.58% (inactive),-1.8% (inactive),1.55% (inactive),2.78% (inactive),-1.1% (inactive)
C[C@@H]1O[C@@H](O[C@H]2[C@H](Oc3cc(O)c4c(c3)O[C@H](c3ccc(O)cc3)CC4=O)O[C@H](CO)[C@@H](O)[C@@H]2O)[C@H](O)[C@H](O)[C@H]1O [Naringin (Naringoside)],-3.68% (inactive),-1.36% (inactive),-3.02% (inactive),-1.1% (inactive),1.71% (inactive)
CN(C)CCOC1=Cc2ccccc2Sc2ccc(Cl)cc21 [zotepine],3.4% (inactive),2.96% (inactive),4.34% (inactive),0.16% (inactive),-3.52% (inactive)
NC(=S)N/N=C/c1ccncc1 [perchlozone],2.2% (inactive),1.74% (inactive),0.96% (inactive),2.38% (inactive),3.63% (inactive)
COc1cc(Nc2ncc3c(n2)-c2ccc(Cl)cc2C(c2c(F)cccc2OC)=NC3)ccc1C(=O)O [alisertib],-2.11% (inactive),0.41% (inactive),-2.08% (inactive),0.49% (inactive),-5.87% (inactive)
NCCCCCC(=O)O [aminocaproic-acid],-7.62% (inactive),-2.22% (inactive),1.68% (inactive),1.01% (inactive),-2.29% (inactive)
S=C(S)N1CCCC1 [pyrrolidine-dithiocarbamate],2.71% (inactive),4.55% (inactive),4.28% (inactive),12.7% (inactive),24.8% (active)
CCCCC#Cc1nc(NC)c2ncn([C@@H]3O[C@H](CO)[C@@H](O)[C@H]3O)c2n1,-0.9% (inactive),-1.35% (inactive),0.37% (inactive),-1.59% (inactive),-0.62% (inactive)
CC(C)(C)c1ccc(O)cc1 [4-tert-butylphenol],-0.71% (inactive),1.9% (inactive),-1.66% (inactive),2.45% (inactive),2.59% (inactive)
CC1(C)C(/C=C/C=C/C=C/C=C2\N(CCCCS(=O)(=O)O)c3ccc4ccccc4c3C2(C)C)=[N+](CCCCS(=O)(=O)[O-])c2ccc3ccccc3c21 [indocyanine-green],-0.13% (inactive),1.53% (inactive),0.85% (inactive),1.22% (inactive),0.23% (inactive)
O=c1n(CC2CO2)c(=O)n(CC2CO2)c(=O)n1CC1CO1 (stereo not given) [teroxirone],-1.74% (inactive),-0.65% (inactive),0.11% (inactive),0.34% (inactive),9.05% (inactive)
N.N.[Cl][Pt][Cl] [cisplatin],1.16% (inactive),0.86% (inactive),0.61% (inactive),3.21% (inactive),1.76% (inactive)
CC(Oc1c(Cl)cccc1Cl)C1=NCCN1 (stereo not given) [lofexidine],3.3% (inactive),3.14% (inactive),5.17% (inactive),7.76% (inactive),1.15% (inactive)
C[C@H](N)Cn1ccc2cc(F)c(Cl)cc21,1.25% (inactive),4.09% (inactive),1.91% (inactive),-2.16% (inactive),-0.64% (inactive)
C/C(=C\c1csc(C)n1)[C@@H]1C[C@@H]2O[C@]2(C)CCC[C@H](C)[C@H](O)[C@@H](C)C(=O)C(C)(C)[C@@H](O)CC(=O)N1 [ixabepilone],-3.63% (inactive),0.38% (inactive),-5.48% (inactive),-6.58% (inactive),-2.57% (inactive)
